Screening results: PubChem BioAssay, National Center for Advancing Translational Sciences (NCATS)
DT40 TDP1 CPT: DT40-hTDP1 cell growth loss with CPT; chicken DT40 Tdp1-/-;hTDP1 cells + 20 nM CPT, ATP luminescence, 48 h; Potency, µM (highest dose often 46.2 µM), for the others: at the highest dose activity change, negative = growth inhibition, hits mostly inhibitors; 420,000 compounds, 12% hits; AID 686979; further: potency means the concentration at half of the fitted maximal effect; nearly all actives have a fitted effect of over 55% in size
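Chicken DT40 Tdp1-/- cells stably complemented with human TDP1 were seeded at 400 cells/well in medium containing 20 nM camptothecin, exposed to pin-transferred compounds, and grown at 37 °C for at least 48 hr. Viability was read as ATP luminescence.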
HT1080NT lethal: kills 2HG-producing HT-1080-NT fibrosarcoma cells; Potency, µM (titrated, usually from 46.1 µM), inactives show at the highest dose activity, negative = less viability, hits mostly cytotoxic; AID 686970; HT-1080-NT fibrosarcoma viability, CellTiter-Glo ATP luminescence, 48 h; 360,000 compounds, 1.6% hits;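 further: NT is the 2HG producing partner of a matched IDH1 knockdown line; potency means the concentration at half of the fitted maximal effect; 0% = DMSO-treated cells and -100% = media-only wells without cells; nearly all actives have a fitted effect of over 55% in size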
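750 cells/well, RPMI + 5% FBS; 2 h settle, compound pin-transfer, 48 h at 37 degrees C. CellTiter-Glo 10 min RT, luminescence. Normalized to DMSO and media-only wells.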
IL1B secr inh: inflammasome signaling inhibition, IL-1 beta readout | THP-1 LPS/ATP IL-1B secretion, AlphaLISA, 16 h; stronger effect = lower value | activity change, % at 57.5 µM | 360,000 compounds, 4.7% hits; in the data active means activity change below about -50%; inconclusive means mostly about -30% to -49%
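THP-1 cells pretreated 1 hr with compounds (up to 57.5 uM final), then stimulated with LPS (250 ng/mL final) plus ATP (1.25 mM final); secreted IL-1B measured by AlphaLISA after 16 hr, decreased signal indicating inhibition.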
TDP1 cell noCPT: qHTS for Inhibitors of human tyrosyl-DNA phosphodiesterase 1 (TDP1): qHTS in cells in absence of CPT. DT40 Tdp1-/- hTDP1 cells, no CPT, ATP luminescence, 48 h. Potency, µM (highest dose often 46.2 µM), for the others: top-dose activity change, negative = growth inhibition, hits mostly inhibitors. 420,000 compounds, 15% hits; further: potency means the concentration at half of the fitted maximal effect; nearly all actives have a fitted effect of over 55% in size
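Readout: luminescence from CellTiter-Glo after 30 min in the dark at RT. Cells: DT40 Tdp1-/- with stable hTDP1, 400/well. Exposure: compounds alone, ≥48 hr, 37 °C.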
HT1080 IDH1KD tx: HT-1080 IDH1 knockdown cell toxicity (counter line). HT-1080 IDH1 knockdown viability, ATP luminescence, 48 h. Potency, µM (highest dose often 46.1 µM), for the others: at the highest dose activity, negative = toxicity, usual class: cytotoxic. 360,000 compounds, 2% hits. AID 686971;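 further: potency means the concentration at half of the fitted maximal effect; 0% = DMSO wells and -100% = cell-free medium wells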
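Luminescent ATP read-out (CellTiter-Glo, 10 min at room temperature) after 48 h compound exposure at 37 °C gave viability of IDH1-knockdown HT-1080 cells. Activity was normalised to DMSO and cell-free wells, then fitted as concentration-response curves.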
ELG1 DNA repair: ELG1-dependent DNA repair inhibition. Potency, µM (series often up to 46.1 µM), without a hit: top-dose activity change, negative = inhibition, usual class: inhibitors. AID 504467. HEK293T ELG1-luciferase reporter, luminescence, 16 h; DNA damage induced by 5-fluorouridine. 330,000 compounds, 2.3% hits; further: potency means the concentration at half of the fitted maximal effect; nearly all actives have a fitted effect of over 55% in size
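In this reporter screen, reduction of luminescence relative to DMSO vehicle indicated activity. Compounds and 5-fluorouridine were added together to 2,000 cells per well, incubated for 16 hr at 37 °C, then developed with ONE-Glo.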
ELG1 FLuc counter: luciferase inhibition in cell-free luciferin readout for ELG1 hits. cell-free firefly luciferase luminescence counter-screen, ViewLux. 350 compounds, 3% hits. shares compounds with ELG1 DNA repair. Potency, µM (series often up to 46.1 µM), inactives show at the highest dose activity change, negative = inhibition, usual class: inhibitors. AID 624247; further: potency means the concentration at half of the fitted maximal effect
ELG1 Luc conf: human ELG1 repair inhibition, luciferase-tagged ELG1 confirmation; HEK293T ELG1-luciferase levels, luminescence; cells co-treated with 5-fluorouridine; shares compounds with ELG1 DNA repair; Potency, µM (doses to about 46.1 µM), for inactives: at the highest dose activity change, negative = inhibition, usual class: inhibitors; 670 compounds, 68% hits; further: potency means the concentration at half of the fitted maximal effect; nearly all actives have a fitted effect of over 55% in size
ELG1-Luc MMS: inhibits ELG1-dependent repair under MMS stimulation in HEK293T cells. shares compounds with ELG1 DNA repair. HEK293T luciferase-tagged ELG1 level, MMS stimulated. Potency, µM (titrated, usually from 46.1 µM), inactives show at the top dose activity change, negative = inhibition, hits mostly inhibitors. 670 compounds, 53% hits; further: potency means the concentration at half of the fitted maximal effect; nearly all actives have a fitted effect of over 60% in size
ELG1 5FU viab: confirmation of ELG1 repair inhibitors: viability with 5FU; shares compounds with ELG1 DNA repair; cell viability with 5-FU, ELG1-dependent repair; 670 tested, under 10 active; Potency, µM (titrated, usually from 46.1 µM), for inactives: at the top dose activity change, negative = viability loss, hits mostly cytotoxic;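 further: ELG1-luc HEK293T cells cotreated with 5-fluorouridine at 10 µM final; potency means the concentration at half of the fitted maximal effect; viability measured 16 h after compound addition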
ELG1 MMS cell: confirmation of ELG1 repair inhibitors: viability with MMS. Potency, µM (highest dose often 46.1 µM), without a hit: top-dose activity change, negative = viability loss, most hits filed as cytotoxic. shares compounds with ELG1 DNA repair. Cell viability with MMS, ELG1-dependent DNA repair. AID 624251. 670 compounds, 33% hits;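 further: ELG1-luc HEK293T cells co-treated with 10 µM MMS; potency means the concentration at half of the fitted maximal effect; viability read 16 h after compound addition; nearly all actives have a fitted effect of over 60% in size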
Cell viab unstim: unstimulated viability counter-screen for ELG1 repair hits; cell viability counter-screen, unstimulated, luminescence; AID 624252; Potency, µM (doses to about 45.9 µM), inactives show top-dose activity change, negative = loss of viability, usual class: cytotoxic; 900 compounds, 8% hits; shares compounds with ELG1 DNA repair;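 further: potency means the concentration at half of the fitted maximal effect; compound exposure lasted 16 hours before reading; nearly all actives have a fitted effect of over 55% in size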
FLuc biochem: inhibits purified firefly luciferase, counter-screen for ELG1 hits; purified firefly luciferase, luminescence counter-screen; shares compounds with ELG1 DNA repair; 350 compounds, 10% hits; AID 624253; Potency, µM (top dose mostly 57.5 µM), for the others: at the top dose activity, negative = inhibition, most hits filed as inhibitors; further: potency means the concentration at half of the fitted maximal effect
* marks the source's active call; other numbers are inactive results; ? = inconclusive; . = no result given. An excerpt weighted towards active compounds, which were near 19% of everything screened. Unless noted, the call rests on the fitted dose curve; in most records, active means well fitted curve in the direction sought with a large enough effect; inconclusive means small, poorly fitted or top-dose-only effect, or another doubt; inactive means no such curve, though single readings can be large; an effect the other way counts as inactive or inconclusive. Unless noted, on the % scale 0 is the no-effect control and ±100 the full control effect.

SMILES	DT40 TDP1 CPT	HT1080NT lethal	IL1B secr inh	TDP1 cell noCPT	HT1080 IDH1KD tx	ELG1 DNA repair	ELG1 Luc conf	ELG1-Luc MMS	ELG1 5FU viab	ELG1 MMS cell	Cell viab unstim	others
COc1cc(C)c(CN2CCN(CC(=O)Nc3ccccc3C(=O)NC3CC3)CC2)cc1OC	-28.3%	1.3%	?	-4.9%	3.7%	3.66µM*	3.97µM*	28.1µM*	?	-18.5%	2.7%
C[C@H]1CN([C@@H](C)CO)C(=O)c2cccc(NC(=O)Nc3ccc(C(F)(F)F)cc3)c2O[C@@H]1CN(C)Cc1ccc(Cl)c(Cl)c1	3.26µM*	?	0.0	3.66µM*	?	4.61µM*	14.1µM*	14.1µM*	?	25µM*	12.5µM*
Cc1ccc2c(c1)C(c1ccccc1)N(C(=O)c1ccccc1)CC(=O)N2 (stereo not drawn)	-22.4%	0.0%	-5.1	?	-2.8%	-9.0%	.	.	.	.	.
COc1ccc(NC(=O)CN2CCN(C3c4ccccc4-c4ccccc43)CC2)c(OC)c1	?	-11.9%	8.9	25.9µM*	-21.4%	3.66µM*	3.97µM*	8.88µM*	?	?	-12.1%
COc1ccc2c(c1)CC(NC(=O)Nc1ccc(NC(C)=O)cc1)CO2 (stereo not drawn)	-4.7%	.	.	-6.6%	.	.	.	.	.	.	.
CCOc1ccc(NC(=O)COC(=O)c2ccccc2OCc2ccccc2Br)cc1	3.7%	10.3%	.	-7.5%	10.8%	.	.	.	.	.	.
O=c1cc(-c2ccccc2)oc2ccc(Br)cc12	?	19.4%	29.8	?	16.4%	?	.	.	.	.	-13.8%
Cc1cc(C(=O)NNc2ccc(F)cc2)no1	9.0%	?	5.0	-7.8%	5.17µM*	2.91µM*	-4.6%	19.0%	-8.1%	-2.2%	0.5%
O=S1(=O)C=C[C@@H](COCc2ccccc2)N1Cc1ccc(Br)cc1	?	-7.9%	-27.1	?	-9.8%	.	.	.	.	.	.
COc1ccc(CCN2C(=O)CSC2=Nc2ccc(C(C)C)cc2)cc1OC	14.6µM*	?	.	9.2µM*	5.8µM*	4.11µM*	25µM*	2.5µM*	?	1.99µM*	15.8µM*
CCOc1cc(S(=O)(=O)NCc2ccncc2)ccc1Cl	0.517µM*	?	-1.7	0.581µM*	?	?	?	0.561µM*	-8.3%	0.706µM*	-4.4%	ELG1 FLuc counter=-1.2%;FLuc biochem=0.2%
COc1ccc(OC[C@@H](O)CNC(=O)c2cccc3c2C(=O)c2ccc(-c4ccc(F)cc4OCc4ccccc4)cc2S3(=O)=O)cc1	7.31µM*	-4.0%	-16.6	10.3µM*	-2.6%	2.31µM*	3.15µM*	4.8%	?	?	0.4%
Cc1ccc(C(=O)N2CCN(Cc3ccccc3)CC2)o1	-6.4%	-3.6%	-15.5	-2.4%	-1.9%	14.4%	.	.	.	.	.
Cc1ccc(NC(=O)c2nc[nH]c2C(=O)NCCCCNC(=O)c2[nH]cnc2C(=O)Nc2ccc(C)cc2)cc1	?	?	-4.1	8.2µM*	22.7%	0.731µM*	1.26µM*	1.77µM*	-23.1%	?	-11.9%	ELG1 FLuc counter=-0.3%;FLuc biochem=-3.1%
O=C(Nc1nonc1NC(=O)c1cccs1)c1cccs1	25.9µM*	-19.2%	0.7	23.1µM*	-20.6%	4.11µM*	?	4.45µM*	-5.1%	4.99µM*	?
O=C(NC1CCCCCCC1)c1cc(COc2ccc3ncccc3c2)on1	3.66µM*	-15.1%	?	4.61µM*	-19.8%	1.64µM*	17.7µM*	1.12µM*	-2.8%	1.41µM*	?	ELG1 FLuc counter=-12.4%;FLuc biochem=?
CCOC(=O)c1c(C)nc2sc3c(=O)n(-c4ccc(OC)cc4)cnc3c2c1-c1ccc(OC)cc1	?	6.6%	32.5	?	-3.8%	-9.1%	1.26µM*	-12.6%	2.5%	-1.9%	-1.6%	ELG1 FLuc counter=-3.5%;FLuc biochem=-1.7%
Cc1[nH]nc2ncc(C(=O)c3ccccc3O)cc12	10.3µM*	1.4%	-50.8*	?	?	2.51µM*	3.53µM*	9.96µM*	?	?	-7.8%
CCn1c(C(=O)O)c(CC(=O)Nc2ccc(Br)cc2C)c2ccccc21	-15.6%	-17.5%	36.9	25.8%	-12.6%	-1.7%	.	.	.	.	.
CCOC(=O)N1CCN(C(=O)c2cc(COc3ccc4ncccc4c3)on2)CC1	6.51µM*	-10.1%	-9.8	6.51µM*	-16.7%	9.2µM*	19.9µM*	5.61µM*	-0.3%	4.45µM*	14.1µM*	ELG1 FLuc counter=-5.4%;FLuc biochem=-3.3%
COc1ccc(CNC(=O)c2cccc(S(=O)(=O)N3CCN(c4ccc(F)cc4)CC3)c2)cc1	?	-3.3%	-3.3	?	-3.8%	3.26µM*	14.1µM*	15.8µM*	7.4%	12.5µM*	?
CCS(=O)(=O)c1ccc2oc(Nc3ccc(OC)cc3)nc2c1	13.9%	-0.3%	-1.2	-19.3%	-0.9%	13.7%	.	.	.	.	.
O=C(/C=C/c1ccc2ccccc2n1)N1CCN(c2ccccc2)CC1	4.5%	-21.0%	-14.2	?	-1.0%	-4.7%	.	.	.	.	.
